The values that follow come from publication PMC5700166.

Experiment in all cases: protein-binding microarray (PBM); PBM: ~300 nM protein, 6 mM HEPES pH 7.8, 80 mM KCl, 0.5 mM EDTA, 0.5 mM EGTA, 6% glycerol, 35 ng/ul poly-dIdC, 1% milk, 1 h, room temperature; Ap Aiptasia and Nv Nematostella (sea anemones) / Co Capsaspora / Aq Amphimedon (sponge) / Dm Drosophila / Hu human; RHD is the Rel homology domain; high values mean tight binding
Holding throughout (conditions): dsDNA, one strand shown

The target of one assay is T1, GST-Ap-NF-kB RHD (Exaiptasia pallida (Aiptasia), UniProt A0A913YAJ5 2-422).
T1 sequence: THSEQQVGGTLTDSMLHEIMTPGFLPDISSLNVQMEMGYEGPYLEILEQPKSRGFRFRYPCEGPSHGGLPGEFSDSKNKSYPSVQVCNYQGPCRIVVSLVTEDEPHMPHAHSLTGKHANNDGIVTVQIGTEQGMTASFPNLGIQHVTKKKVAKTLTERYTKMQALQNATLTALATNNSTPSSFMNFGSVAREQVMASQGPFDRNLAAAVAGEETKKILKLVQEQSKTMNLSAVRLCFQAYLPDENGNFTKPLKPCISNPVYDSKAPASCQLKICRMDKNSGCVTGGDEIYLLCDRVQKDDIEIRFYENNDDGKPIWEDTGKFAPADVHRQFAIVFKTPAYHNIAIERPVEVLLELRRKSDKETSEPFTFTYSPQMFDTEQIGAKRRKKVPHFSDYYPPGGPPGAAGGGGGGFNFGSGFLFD

Assay [1] concerns the target T2, GST-Nv-NF-kB (Cys allele) (Nematostella vectensis, UniProt E5G601 2-411).
T2 sequence: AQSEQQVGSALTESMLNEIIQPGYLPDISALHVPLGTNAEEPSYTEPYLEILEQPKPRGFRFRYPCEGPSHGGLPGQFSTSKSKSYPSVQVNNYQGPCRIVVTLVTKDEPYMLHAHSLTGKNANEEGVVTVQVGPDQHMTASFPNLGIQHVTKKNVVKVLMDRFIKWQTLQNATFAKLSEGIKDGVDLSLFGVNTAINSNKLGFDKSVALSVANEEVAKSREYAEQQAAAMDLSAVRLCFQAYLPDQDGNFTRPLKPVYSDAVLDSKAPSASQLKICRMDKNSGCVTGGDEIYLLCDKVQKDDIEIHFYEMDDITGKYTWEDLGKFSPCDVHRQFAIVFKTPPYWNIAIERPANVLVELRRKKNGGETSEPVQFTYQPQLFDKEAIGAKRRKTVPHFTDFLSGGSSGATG

The target of assay [2] is T3, GST-Nv-NF-kB (Ser allele) (Nematostella vectensis, UniProt A7UNT2 2-411).
T3 sequence: T2 sequence with Q21R, C66S, S207N, E215Q, V217A, E225K, A268E, D399E

For a further assay, the target named is T4, GST-Co-NF-kB (Capsaspora owczarzaki, UniProt F1ARL5 200-546).
T4 sequence: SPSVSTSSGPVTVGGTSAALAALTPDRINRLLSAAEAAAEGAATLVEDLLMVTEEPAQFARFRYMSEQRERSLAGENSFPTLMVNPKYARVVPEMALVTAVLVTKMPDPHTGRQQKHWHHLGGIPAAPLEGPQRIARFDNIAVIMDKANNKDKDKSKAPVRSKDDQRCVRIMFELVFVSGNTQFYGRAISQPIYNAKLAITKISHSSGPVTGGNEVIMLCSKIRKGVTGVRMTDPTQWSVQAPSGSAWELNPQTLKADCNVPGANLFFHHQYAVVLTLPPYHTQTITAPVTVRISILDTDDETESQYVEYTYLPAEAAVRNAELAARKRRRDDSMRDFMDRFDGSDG

Another assay has as its target T5, GST-Dm-Relish (Drosophila melanogaster, UniProt Q94527 99-473).
T5 sequence: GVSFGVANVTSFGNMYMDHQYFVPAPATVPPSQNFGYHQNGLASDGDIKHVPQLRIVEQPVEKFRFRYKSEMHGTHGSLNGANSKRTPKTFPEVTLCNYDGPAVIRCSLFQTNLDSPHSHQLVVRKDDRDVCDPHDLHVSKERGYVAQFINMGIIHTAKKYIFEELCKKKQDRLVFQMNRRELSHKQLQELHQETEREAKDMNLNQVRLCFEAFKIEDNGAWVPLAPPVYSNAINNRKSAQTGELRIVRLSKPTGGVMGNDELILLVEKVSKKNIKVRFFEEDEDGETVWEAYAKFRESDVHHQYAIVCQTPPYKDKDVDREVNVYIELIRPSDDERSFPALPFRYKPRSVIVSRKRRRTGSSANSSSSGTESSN

For another assay, the target named is T6, GST-Aq-NF-kB (Amphimedon queenslandica, UniProt A9Y5G7 2-389).
T6 sequence: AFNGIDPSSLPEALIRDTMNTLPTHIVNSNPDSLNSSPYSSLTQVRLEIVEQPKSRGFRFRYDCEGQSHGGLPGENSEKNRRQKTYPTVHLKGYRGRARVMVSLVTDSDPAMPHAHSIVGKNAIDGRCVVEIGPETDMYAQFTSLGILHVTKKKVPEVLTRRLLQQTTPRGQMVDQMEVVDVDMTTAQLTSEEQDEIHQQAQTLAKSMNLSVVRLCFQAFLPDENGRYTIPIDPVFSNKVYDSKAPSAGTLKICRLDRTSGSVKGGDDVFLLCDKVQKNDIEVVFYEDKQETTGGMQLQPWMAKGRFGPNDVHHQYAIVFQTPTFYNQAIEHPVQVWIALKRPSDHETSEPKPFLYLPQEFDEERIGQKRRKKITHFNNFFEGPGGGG

The target of a further assay is GST-Hu-p50 (Homo sapiens, UniProt P19838 7-356).
Sequence of GST-Hu-p50 (P19838 7-356): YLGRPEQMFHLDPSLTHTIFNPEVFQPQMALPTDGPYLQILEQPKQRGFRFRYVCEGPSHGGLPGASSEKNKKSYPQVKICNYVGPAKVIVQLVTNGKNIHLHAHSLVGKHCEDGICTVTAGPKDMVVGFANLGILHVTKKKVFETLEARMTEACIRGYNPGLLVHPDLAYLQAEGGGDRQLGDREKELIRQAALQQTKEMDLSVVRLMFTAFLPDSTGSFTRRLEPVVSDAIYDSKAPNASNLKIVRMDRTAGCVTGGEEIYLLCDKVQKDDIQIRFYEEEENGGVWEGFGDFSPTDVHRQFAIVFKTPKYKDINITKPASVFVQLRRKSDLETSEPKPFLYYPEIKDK

Where a chain is given by its changes, count along the chain named.

With “CCGATTAACATCAGGGTTTTACCTGATGTTAATCGGGTCTTGATTCGCTTGACGCTGCTG”, the binding signal in the assay with GST-Ap-NF-kB RHD worked out at 2.62 z-score; in assay [1] it was 3.71 z-score; in assay [2], 4.37 z-score; with GST-Co-NF-kB, 2.01 z-score; in the assay with GST-Dm-Relish it was 6.46 z-score; with GST-Aq-NF-kB, 6.12 z-score. The sequence further had a binding signal in the assay with GST-Hu-p50 of 3.39 z-score.

As for “CCGATTAACATCAGGGAATTACCTGATGTTAATCGGGTCTTGATTCGCTTGACGCTGCTG”, the binding signal with GST-Ap-NF-kB RHD amounted to 8.44 z-score; in assay [1] it was 9.55 z-score; in assay [2], 9.14 z-score; with GST-Co-NF-kB, 5.01 z-score; in the assay with GST-Dm-Relish, 8.83 z-score; in the assay with GST-Aq-NF-kB, 9.49 z-score. This sequence displayed a binding signal in the assay with GST-Hu-p50 of 5.8 z-score.

In the case of “CCGATTAACATCAAGGGGAATAATGATGTTAATCGGGTCTTGATTCGCTTGACGCTGCTG”, the binding signal with GST-Ap-NF-kB RHD stood at 5.34 z-score; in assay [1], 8.01 z-score; in assay [2], 8.1 z-score; with GST-Co-NF-kB it was 7.2 z-score; with GST-Dm-Relish, 4.17 z-score; with GST-Aq-NF-kB, 5.64 z-score. The sequence also returned a binding signal in the assay with GST-Hu-p50 of 5.62 z-score.

Consider “CCGATTAACATCAGAAGTGGGAATGATGTTAATCGGGTCTTGATTCGCTTGACGCTGCTG”, for which the binding signal was determined as 2.07 z-score with GST-Ap-NF-kB RHD; 2 z-score in assay [1]; 1.53 z-score in assay [2]; 2.78 z-score with GST-Co-NF-kB; 1.15 z-score with GST-Dm-Relish; 2.35 z-score in the assay with GST-Aq-NF-kB. The sequence also showed a binding signal with GST-Hu-p50 of 1.13 z-score.

For the sequence “CCGATTAACATCAGAGAATCCCCTGATGTTAATCGGGTCTTGATTCGCTTGACGCTGCTG”, the binding signal is 9.54 z-score in the assay with GST-Ap-NF-kB RHD; 9.8 z-score in assay [1]; 10.9 z-score in assay [2]; 3.37 z-score in the assay with GST-Co-NF-kB; 8.56 z-score with GST-Dm-Relish; 7.28 z-score with GST-Aq-NF-kB. Also, the binding signal with GST-Hu-p50 turned out to be 6.99 z-score.

In the case of “CCGATTAACATCAGGGGGAAGAATGATGTTAATCGGGTCTTGATTCGCTTGACGCTGCTG”, the binding signal in the assay with GST-Ap-NF-kB RHD came to 5.11 z-score; in assay [1], 6.3 z-score; in assay [2] it was 6.8 z-score; in the assay with GST-Co-NF-kB, 9.93 z-score; in the assay with GST-Dm-Relish, 4.78 z-score; in the assay with GST-Aq-NF-kB, 4.87 z-score. In addition, in the assay with GST-Hu-p50, the binding signal was found to be 5.86 z-score.

As to “CCGATTAACATCAGGGACTTTTATGATGTTAATCGGGTCTTGATTCGCTTGACGCTGCTG”, the binding signal came to 7.76 z-score with GST-Ap-NF-kB RHD; 9.97 z-score in assay [1]; 9.79 z-score in assay [2]; 1.97 z-score with GST-Co-NF-kB; 8.37 z-score with GST-Dm-Relish; 7.89 z-score with GST-Aq-NF-kB. The sequence also showed a binding signal with GST-Hu-p50 of 6.59 z-score.

Turning to “CCGATTAACATCACAAACCCCCCTGATGTTAATCGGGTCTTGATTCGCTTGACGCTGCTG”, the binding signal with GST-Ap-NF-kB RHD was 6.66 z-score; in assay [1] it was 4.96 z-score; in assay [2], 6.4 z-score; in the assay with GST-Co-NF-kB it was 3.99 z-score; in the assay with GST-Dm-Relish, 7.41 z-score; with GST-Aq-NF-kB, 5.34 z-score. Besides, in the assay with GST-Hu-p50, the binding signal was found to be 6.08 z-score.

Regarding “CCGATTAACATCAAATTTCCCCTTGATGTTAATCGGGTCTTGATTCGCTTGACGCTGCTG”, the binding signal is 8.8 z-score with GST-Ap-NF-kB RHD; 10.8 z-score in assay [1]; 13.2 z-score in assay [2]; 7.98 z-score with GST-Co-NF-kB; 7.38 z-score in the assay with GST-Dm-Relish; 8.06 z-score with GST-Aq-NF-kB. This sequence also registered a binding signal with GST-Hu-p50 of 7.51 z-score.

Consider “CCGATTAACATCAGAAATCCCCATGATGTTAATCGGGTCTTGATTCGCTTGACGCTGCTG”, for which the binding signal with GST-Ap-NF-kB RHD is 8.63 z-score; in assay [1], 9.17 z-score; in assay [2], 9.84 z-score; in the assay with GST-Co-NF-kB it was 4.52 z-score; in the assay with GST-Dm-Relish, 8.03 z-score; in the assay with GST-Aq-NF-kB, 6.3 z-score. The sequence also had a binding signal with GST-Hu-p50 of 6.99 z-score.

In the case of “CCGATTAACATCACGGGATTCCCTGATGTTAATCGGGTCTTGATTCGCTTGACGCTGCTG”, the binding signal with GST-Ap-NF-kB RHD was 6.4 z-score; in assay [1], 6.23 z-score; in assay [2], 5.14 z-score; with GST-Co-NF-kB, 2.93 z-score; with GST-Dm-Relish, 10.2 z-score; with GST-Aq-NF-kB it was 7.3 z-score. The sequence also showed a binding signal with GST-Hu-p50 of 4.17 z-score.

For the sequence “CCGATTAACATCAAAAATCCCAATGATGTTAATCGGGTCTTGATTCGCTTGACGCTGCTG”, the binding signal with GST-Ap-NF-kB RHD was 2.79 z-score; in assay [1] it was 3.4 z-score; in assay [2] it was 2.4 z-score; in the assay with GST-Co-NF-kB it was 1.58 z-score; in the assay with GST-Dm-Relish it was 6.98 z-score; in the assay with GST-Aq-NF-kB, 3.37 z-score. Further, the binding signal with GST-Hu-p50 was 3.32 z-score.
